Screens from PubChem.
Rows were chosen to be rich in hits. Some 8.9% of all compounds tested hit in one or more screens of this group.
SW480 rerep: induces DNA re-replication in SW480 colon adenocarcinoma cells; SW480 DNA re-replication, Hoechst DNA content imaging, 48 h; Potency, µM (doses to about 46.1 µM), for the others: at the top dose re-replication activation, actives largely listed as activators; hit rate 1.8% among 340,000; also: potency is read from the fitted curve at half-maximal effect; % of control where 0% means no effect; nearly all actives have a fitted effect of over 55% in size
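Cells (250 per well) received 23 nL compound or DMSO by pin tool and were kept 48 hr at 37 C, 5% CO2. Nuclei were then stained with Hoechst for 40 min and scanned for DNA content.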
KB-V1 cytotox: KB-V1 MDR subline cytotoxicity. KB-V1 MDR cells viability, CellTiter-Glo, 72 h. Potency, µM (top dose mostly 46.1 µM), hits mostly cytotoxic. hit rate 3.4% among 400,000. AID 1347076; also: potency is read from the fitted curve at half-maximal effect; % is scaled to controls: 0 for no effect and ±100 for the full control effect; nearly all actives have a fitted effect of over 60% in size
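qHTS viability screen in drug-selected KB-V1 MDR cells: 72 h compound treatment at 37 degrees C, ATP luminescence end point.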
MCF10A rereplic: DNA re-replication induction in MCF 10a cells; MCF 10A DNA re-replication, Hoechst nuclear intensity, 48 h; Potency, µM (titrated, usually from 46.1 µM), for the others: top-dose activity, positive = re-replication, most hits filed as activators; hit rate 2.9% among 350,000; AID 624296; also: potency is read from the fitted curve at half-maximal effect; % of control where 0% means no effect; nearly all actives have a fitted effect of over 50% in size
DRD3 agonist: agonists of human D3 dopamine receptor; P35462; D3R DiscoveRx beta-arrestin cells, luminescence, 90 min; max activation, %; hit rate 0.58% among 410,000; AID 652048; in the data active = max activation above about 30%; also: 0% is about no effect
Target sequence (P35462 whole entry, looked up): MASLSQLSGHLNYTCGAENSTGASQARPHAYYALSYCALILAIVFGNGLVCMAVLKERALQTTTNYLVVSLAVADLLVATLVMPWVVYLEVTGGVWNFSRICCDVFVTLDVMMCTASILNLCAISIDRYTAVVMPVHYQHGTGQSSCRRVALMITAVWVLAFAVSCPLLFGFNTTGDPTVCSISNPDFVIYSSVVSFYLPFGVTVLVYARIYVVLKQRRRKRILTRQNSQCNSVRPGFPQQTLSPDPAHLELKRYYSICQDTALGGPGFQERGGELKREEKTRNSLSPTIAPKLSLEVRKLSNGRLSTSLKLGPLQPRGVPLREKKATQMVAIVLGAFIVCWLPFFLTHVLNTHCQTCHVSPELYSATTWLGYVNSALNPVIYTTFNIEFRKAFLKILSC
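Cells at 1500/well, incubated overnight, then treated with pinned compounds (dopamine as control) for 90 min at 37 degrees C. DiscoveRx reagent added for 30 - 60 minutes at room temperature; luminescence read.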
KB-3-1 tox: kills parental KB-3-1 adenocarcinoma cells. KB-3-1 viability, CellTiter-Glo ATP luminescence, 72 h. Potency, µM (highest dose often 46.1 µM), usual class: cytotoxic. hit rate 1.4% among 400,000. AID 1347075; also: potency is read from the fitted curve at half-maximal effect; % is scaled to controls: 0 for no effect and ±100 for the full control effect; nearly all actives have a fitted effect of over 60% in size
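Here the drug-naive KB-3-1 line serves as comparator for MDR sub-line selectivity; cells received compound titrations, 72 h at 37 °C, then CellTiter-Glo readout.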
DRD3 antagonist: antagonists of human D3 dopamine receptor. D3R cells, DiscoveRx beta-arrestin luminescence, antagonist mode; hits give low values. max response, negative = inhibition, %. AID 652054. hit rate 2.5% among 360,000. P35462; in the data active = max response below about -50%; inconclusive = no clear call, values can overlap the other calls; also: % is scaled to controls: 0 for no effect and ±100 for the full control effect
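Cells plated overnight at 1500 cells/well, then exposed to library compounds with dopamine controls for 90 minutes at 37 degrees C. DiscoveRx reagent added for 30–60 minutes at room temperature; luminescence read, quantitative HTS format.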
Active calls of the source: *; i = inactive; ? = inconclusive; . = not tested or not shown; ! = not active in a repeat. Unless noted, calls follow the shape of the dose curve; as a rule, active = well fitted curve in the direction sought with a large enough effect; inconclusive = small, poorly fitted or top-dose-only effect, or another doubt; inactive = no such curve, though single readings can be large; an effect the other way counts as inactive or inconclusive.

SMILES	SW480 rerep	KB-V1 cytotox	MCF10A rereplic	DRD3 agonist	KB-3-1 tox	DRD3 antagonist
COc1cc(N)c(Cl)cc1C(=O)N[C@@H]1CN2CCC1CC2	1%	.	14%	.	.	.
Cc1cc(C(=O)OCC(=O)Nc2ccc(F)cc2)c(C)n1C1CC1	0%	23µM*	2%	4	i	45
CCOc1ccc2nc(NC(=O)c3cccn(Cc4ccc(Cl)cc4)c3=O)sc2c1	.	i	.	3	i	.
CCOC(=O)[C@]12Cc3cc(Cl)ccc3[C@H]1N(C)C(=O)c1cc(OC)ccc12	.	4.1µM*	.	-11	2.6µM*	-8
CCOC(=O)c1ccc(N=C(CC)c2c(O)n(C)c(=O)n(C)c2=O)cc1	-3%	i	-1%	-23	i	-25
COc1cc(C)c(CN2CCN(c3ccccc3)CC2)cc1C	-13%	13µM*	8%	-52	i	-65*
O=C1CC(=O)N(c2ccccc2)C(=O)N1c1ccccc1	0%	i	3%	3	0.29µM*	-5
CC[C@H](C)[C@@H]1NC(=O)CNC(=O)c2csc(n2)[C@H](C(C)(C)O)OC(=O)C(C)(C)[C@H](CCCC(C)(Cl)Cl)OC(=O)c2csc1n2	.	13µM*	.	0	0.46µM*	57
C[C@]12CCC3C(C[C@@H](O)[C@H]4C[C@@H](O)CC[C@]34C)C1CC[C@@H]2O (some centres not stated)	-20%	i	-43%	5	i	-1
Oc1c(Br)cc(Br)cc1Br	-11%	i	?	1	i	20
Cc1ccc(N2C(=O)NC(=O)/C(=C\c3cc(C)n(-c4cc(C(=O)O)cc(C(=O)O)c4)c3C)C2=O)cc1	-1%	i	-1%	-4	i	-54*
CCOC(=O)[C@]12Cc3cc(OC)ccc3[C@H]1N(CC(=O)OC)C(=O)c1cc(OC)ccc12	.	?	.	-12	4.6µM*	0
Oc1c(Cl)cccc1Cc1cc(Cl)cc(Cl)c1O	1%	?	12µM*	21	?	-8
CCc1ccc(N2C(=O)NC(=O)C(CCc3ccncc3)(CCc3ccncc3)C2=O)cc1	-6%	i	2%	-2	i	-18
O=C1NC(=O)N(CCc2ccc(F)cc2)C(=O)/C1=C\C=C\c1ccccc1	14%	15µM*	4.1µM*	-1	16µM*	-23
COc1ccccc1N1CCN(Cc2cc(C)c(C)cc2O)CC1	4%	?	?	-16	i	-84*
CN1CC=C(/C=C/c2ccc(-c3ccccc3)cc2)CC1	6%	i	16µM*	-5	i	-23
CC=CC(C)=CC(C)C(=O)CC(O)CC1CC(=O)NC(=O)C1 (configuration not stated)	.	i	.	-9	i	0
Cc1ccc(NS(=O)(=O)c2c(F)cc(F)c(Cl)c2F)cc1S(=O)(=O)N1CCOCC1	?	i	2%	3	i	-6
Cc1ccc(Cl)cc1NC(=O)N(Cc1ccc2c(c1)OCO2)C1CCN(Cc2ccccc2)CC1	.	?	.	-32	i	.
CSCCC(c1nnnn1Cc1ccccc1)N1CCC(n2c(=O)[nH]c3ccccc32)CC1 (configuration not stated)	.	10µM*	.	1	i	77
Cc1sc2c(c1C)C(c1ccc(C(C)(C)C)cc1)=NCC(=O)N2CC(=O)Nc1nccs1	26%	21µM*	?	-5	?	17
CC(C)C[C@H]1CN([C@@H](CC(C)C)CN2CCCC2CN2C(=S)NC[C@@H]2Cc2ccc(O)cc2)C(=S)N1CC1CCCCCC1 (some centres not stated)	-36%	?	?	12	?	7
Cn1cc(C(=O)OCC(=O)Nc2ccccc2)c2ccccc21	-6%	21µM*	-1%	-6	i	-27
